Bioassay records deposited in PubChem by several laboratories.
KKLEB cytotox: counter-screen for CF NF-kB inhibitors: cytotoxicity; activity change (cytotoxicity), % at 5 µM; hit rate 0.36% among 360,000; KKLEB CF airway cells viability, ATPlite luminescence, overnight; stronger effect = lower value; cells stimulated with P. aeruginosa culture filtrate; AID 602141;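 active = corrected activity change at or below -50% at 5 µM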
Peg3 prom inh: inhibitors of Peg3 promoter. hit rate 1.7% among 360,000. AID 588405. HeLa PEG-Prom luciferase reporter, luminescence, overnight. inhibition, % at 20 µM;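 active = inhibition of at least 50% at 20 µM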
Shn3 inh set2: Schnurri-3 reporter inhibition in Clone20 osteoblasts; AID 588674; hit rate 0.52% among 360,000; Clone20 osteoblast Shn3 3'UTR firefly luciferase, 24 h; inhibition, % at 12.5 µM;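 active = mean inhibition of at least 75% with every replicate also reaching 75%; inconclusive = mean inhibition at least 75% but some replicate below; inactive = mean inhibition below 75%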;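 also: 0% = median of neutral control wells and 100% = pilot-screen positive control compound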
CF NFkB inh: cystic fibrosis NF-kB activation inhibition. KKLEB NF-kB-GFP reporter, PAF-induced, GFP fluorescence overnight. inhibition, % at 5 µM. AID 588850. hit rate 0.86% among 360,000;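 active = at least 50% inhibition at 5 µM, scaled per plate between neutral and stimulator controls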;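 also: PAF is a Pseudomonas aeruginosa culture filtrate used as stimulus; plate controls were PAF-stimulated DMSO wells for no effect and unstimulated DMSO wells for full effect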
MITF TRPM1 inh: inhibitors of MITF-driven TRPM1 promoter in melanoma cells | hit rate 0.83% among 330,000 | inhibition, % at 12.5 µM | SK-MEL-5 TRPM1 promoter luciferase, 24 h;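 active = mean inhibition across replicates of 60% or more, whatever share of single replicates reaches that level; inconclusive = some that reach 60%, reason not given; inactive = mean inhibition across replicates below 60%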
HIF-2a inh: inhibitors of HIF-2a | 786-0 RCC cells HIF-2a reporter, luciferase luminescence, overnight | inhibition, % at 18.8 µM | hit rate 0.72% among 360,000 | AID 624352;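 active = inhibition of the luminescence signal of 40% or more relative to plate controls, in a single-dose primary screen at 18.75 µM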
CF NFkB conf: CF NF-kB inhibition confirmation, single concentration. inhibition, % at 5 µM. AID 602472. hit rate 64% among 1,300. shares compounds with CF NFkB inh. KKLEB CF airway cells, PAF-induced NF-kB-GFP fluorescence, overnight; in the data active = inhibition above about 40%;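 also: stimulus PAF is a Pseudomonas aeruginosa filtrate and not platelet activating factor; plate controls were DMSO wells with stimulus for no effect and unstimulated DMSO wells for full effect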
An asterisk follows results filed as active; ? = inconclusive; / = not tested or not shown. Hits are enriched below; roughly 2.8% of the tested compounds scored in any of these assays.

SMILES	KKLEB cytotox	Peg3 prom inh	Shn3 inh set2	CF NFkB inh	MITF TRPM1 inh	HIF-2a inh	CF NFkB conf
COc1ccc(N(CCCN2C(=O)c3cccc4cccc(c34)C2=O)C(=O)c2ccncc2)cc1	-24.2	-74.8	24.6	50.1*	-1.2	-76.4	45.3*
CCOC(=O)N1CCC(NC(=O)c2ccc3c(c2)N=C(C)c2c(C)ccc(C)c2S3)CC1	-18.5	20.9	30.9	57.3*	59.1	24.5	57.6*
O=C(COc1ccccc1)NNc1nc2c(F)cc(F)cc2s1	-8.7	13.1	-6.9	6.4	0.3	6.6	/
CC(=O)Nc1ccc(-c2ccnc3c2CC(C(=O)NCc2ccco2)O3)cc1 (stereo not drawn)	-44.3	-16.1	6.4	60.0*	/	26.9	60.9*
CCOc1ccc(C(=O)Nc2ccc3[nH]ncc3c2)cc1	-12.3	-189.7	-62.8	3.1	-56.4	-168.9	/
COc1ccccc1[C@]1(C)ON(c2ccccc2C(F)(F)F)C1=O	-14.4	81.9*	-5.0	55.5*	58.9	35.3	70.2*
O=C(O)c1ccc(-n2ncc(Cl)c(Cl)c2=O)cc1	-45.0	-15.9	56.7	74.3*	/	-13.7	-39.4
O=CNc1cc(-c2ccccc2)cn2c(-c3ccc(F)c(Cl)c3)cnc12	-16.4	10.4	9.2	0.1	/	-12.9	/
O=c1[nH][nH]c(=O)c(Cl)c1Cl	-1.4	-3.0	13.8	12.6	-3.0	-6.2	/
CN(C)S(=O)(=O)c1ccc(C(=O)NN2C(=O)NC3(CCCCC3)C2=O)cc1	15.7	9.5	-29.8	-31.3	5.0	1.6	/
Cc1noc(C)c1COC(=O)c1csc2c1CCC(C)C2 (stereo not drawn)	-17.5	-42.0	27.8	8.0	-3.0	-15.7	/
Cc1ccc(N=Cc2cc3c(cc2O)OC(N)=C(C#N)C3c2ccccc2)cc1 (stereo not drawn)	17.6	-8.0	32.4	54.2*	41.6	35.0	74.3*
Cc1nc([N+](=O)[O-])c(C(=O)OCc2cccc(Br)c2)n1C	1.8	-3.3	10.2	10.4	-8.5	-4.1	/
Cn1nc(-c2ccccc2)cc1NS(=O)(=O)c1ccc(C#N)cc1	0.2	5.1	-17.9	19.6	11.2	8.3	/
CC(=O)c1c(C)n(-c2ccccc2)c2ccc(O)cc12	-16.3	10.3	-14.8	59.4*	7.2	15.8	72.3*
CC(C)c1ccc(NC(=O)Nc2nc(C(N)CCc3ccccc3)cs2)cc1 (stereo not drawn)	-44.4	98.4*	96.7*	54.3*	/	23.4	12.2
CCCCn1c(N)c(N(C(=O)CSc2nnnn2-c2ccccc2C)C2CCCC2)c(=O)[nH]c1=O	-14.6	17.2	-23.8	23.2	11.0	3.7	/
Cc1cccc(NS(=O)(=O)c2cccc(C(=O)NCCCN3CCOCC3)c2)c1	0.2	-1.9	-2.3	25.3	6.0	2.7	/
CC(N)(C(=O)O)c1cccc(OCc2cccc(Cl)c2)c1 (stereo not drawn)	11.9	2.9	-12.0	-12.2	-2.8	-3.9	/
Cc1nn(Cc2ccc(Cl)cc2)c(C)c1NC(=O)CCCn1nc([N+](=O)[O-])c(Cl)c1C	-7.4	23.8	-9.5	-15.0	1.8	11.4	/
COc1cc([C@@H]2Oc3cc(C4Oc5cc(O)cc(O)c5C(=O)[C@H]4O)ccc3O[C@H]2CO)ccc1O (stereo partly drawn)	13.2	-12.2	-6.2	50.9*	12.8	3.3	8.5
O=C1CN(S(=O)(=O)c2cccc(C(=O)O)c2)c2ccccc2N1	-2.4	3.0	3.0	3.3	12.1	11.6	/
CCCCn1c(N)c(N(CC(C)C)C(=O)CSCc2ccc(Cl)c(Cl)c2)c(=O)[nH]c1=O	-5.7	5.2	9.8	16.4	1.0	6.5	/
O=C(/C=C/c1ccccc1O)c1ccco1	3.0	10.0	-10.0	13.8	-5.2	-15.9	/
Cc1cc(C)c(C#N)c(SCC(=O)c2ccc(Cl)cc2Cl)n1	-5.1	60.0*	20.0	71.6*	3.1	-15.8	67.2*
SMILES	KKLEB cytotox	Peg3 prom inh	Shn3 inh set2	CF NFkB inh	MITF TRPM1 inh	HIF-2a inh	CF NFkB conf
COc1cc(OC)nc(Nc2nc(C(N)c3ccccc3Cl)cs2)n1 (stereo not drawn)	-36.0	37.8	-8.0	50.0*	/	12.1	8.4
Cc1ccc([C@H]2N[C@]3(CCCN(Cc4ccc(F)cc4)C3=O)[C@H]3C(=O)N(C)C(=O)[C@@H]23)cc1	-0.7	18.6	6.0	-16.4	/	-9.0	/
Cc1cc([N+](=O)[O-])nn1Cc1ccc(C(=O)N/N=C/c2ccc(F)cc2)cc1	-0.7	-8.1	18.0	7.0	-8.6	-10.2	/
CC(=O)Nc1ccc(NC(=O)COC(=O)c2c3c(nc4ccccc24)CCN(Cc2ccccc2)C3)cc1	-7.3	30.5	23.7	56.8*	-3.6	-16.2	72.1*
O=C(COC(=O)c1nc(Cl)ccc1Cl)NNC(=O)c1cccs1	-2.2	-3.0	2.6	-3.0	12.6	4.1	/
CCOc1ncccc1C(=O)NCC(c1ccccc1)N(C)C (stereo not drawn)	4.2	-8.5	12.2	-12.6	11.1	-3.1	/
OCCN(CCO)CC(O)COc1ccc(Br)cc1 (stereo not drawn)	0.9	6.8	-16.0	-17.1	-4.0	-5.2	/
O=C1NC(c2cccc3ccccc23)Nc2ccc(Cl)cc21 (stereo not drawn)	-25.8	-13.5	26.0	51.9*	41.8	2.5	84.0*
CCCOc1c(Br)cc(C(=O)OCc2cc(=O)n3ccsc3n2)cc1OC	3.4	13.5	8.4	57.6*	29.5	7.9	26.2
O=C(Nc1nc2ccc(F)cc2s1)C1CCN(S(=O)(=O)c2cc([N+](=O)[O-])ccc2Cl)CC1	-16.7	-36.3	65.0	78.8*	21.4	-209.1	72.3*
O=C1[C@H](Cc2ccccc2)NCCCC[C@H](c2ccc(Cl)cc2)N1Cc1ccccc1	-37.6	32.2	5.5	59.2*	1.5	16.0	39.0
O=C(CSc1ccccc1F)NC(=O)c1ccccc1Br	15.7	9.9	-11.5	-18.1	-8.5	6.3	/
CC1CCCN(C(=O)COC(=O)C2=COCCO2)C1 (stereo not drawn)	-8.8	-60.0	-46.1	11.1	-30.2	-77.1	/
Nc1c(Cl)c(Cl)nc(C(=O)N/N=C/c2cccnc2)c1Cl	-7.5	-7.2	4.0	51.0*	/	3.5	39.5
COc1ccc(NC(=O)c2nc(S(=O)(=O)Cc3cccc(C)c3)ncc2Cl)c(OC)c1	-38.5	108.0*	97.2*	93.0*	42.6	-0.7	52.4*
